PubChem BioAssay (NCATS)
Results filed as inconclusive are left out. Calls of active or inactive are those of the source. Unless noted, the call rests on the fitted dose curve; in most records, active means well fitted curve in either direction with a large enough effect (not every such curve was filed as active); inconclusive means small, poorly fitted or top-dose-only effect, or another doubt; inactive means flat fitted curve, though single readings scatter.

Tests used:
[1] = target: Lysosomal acid glucosylceramidase (Homo sapiens) (UniProt P04062); assay: Glucocerebrosidase-p2 (AID 348; in the data active means potency below about 10 µM; further: potency means the concentration at half of the fitted maximal effect); conditions: purified GBA, blue fluorogenic substrate, 40 min
Chain of Lysosomal acid glucosylceramidase (Homo sapiens) (P04062 whole entry, looked up): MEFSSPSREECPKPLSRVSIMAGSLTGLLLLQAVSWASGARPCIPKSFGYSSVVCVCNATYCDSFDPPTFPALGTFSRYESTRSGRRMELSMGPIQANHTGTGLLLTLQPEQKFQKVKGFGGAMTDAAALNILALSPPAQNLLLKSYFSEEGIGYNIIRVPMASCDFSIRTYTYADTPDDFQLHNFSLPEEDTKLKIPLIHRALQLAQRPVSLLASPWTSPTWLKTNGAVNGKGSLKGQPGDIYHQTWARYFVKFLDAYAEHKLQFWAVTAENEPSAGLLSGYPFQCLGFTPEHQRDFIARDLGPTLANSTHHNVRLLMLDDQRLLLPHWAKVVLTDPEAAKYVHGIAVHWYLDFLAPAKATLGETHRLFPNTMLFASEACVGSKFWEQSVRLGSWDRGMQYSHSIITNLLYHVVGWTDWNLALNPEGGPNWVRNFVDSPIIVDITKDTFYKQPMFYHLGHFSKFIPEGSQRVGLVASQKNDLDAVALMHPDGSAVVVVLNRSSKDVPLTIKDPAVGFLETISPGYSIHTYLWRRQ
Summary of the method: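 Compounds titrated from 0.6 nM upwards against 0.2 nM enzyme in pH 5.9 citric acid/KH2PO4, taurocholate, tween-20; blue fluorogenic substrate 80 uM, 40 min room temperature, stopped and read Ex 365/Em 440 for AC50.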

[2] = AP1 Signaling Pathway (AID 357); conditions: ME-180 AP-1-bla reporter, EGF-induced, beta-lactamase ratio, 5 h; at 7.69 µM (top of the series) unless noted; further: on the % scale 0 is the no-effect control and ±100 the full control effect
Summary of the method: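 ME-180 cells with beta-lactamase reporter under AP-1 response element, stimulated with EC50 EGF; compounds tested in titration series, 5 h at 37 °C. CCF4 substrate added 2.5 h at room temperature; 460/530 nm emission ratio gave %activity and AC50.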

[3] = NFAT Signaling Pathway (AID 444); conditions: Jurkat NFAT-bla M1, carbachol, beta-lactamase ratio, 5 h; at 7.69 µM (top of the series) unless noted;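 further: carbachol stimulus at about its EC50 of 1 µM final; on the % scale 0 is the no-effect control and ±100 the full control effect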
Summary of the method: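 Jurkat cells with NFAT-driven β-lactamase reporter and co-expressed M1 receptor, stimulated with carbachol (final 1 uM, ~EC50), compound titration, 5 h at 37 °C. CCF4 loaded 1 h at RT; 460/530 nm ratio gave %activity and AC50.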

[4] = Stat Signaling Pathway (AID 446); conditions: ME-180 SIE beta-lactamase reporter, IL-6 stimulated, 5 h; at 7.69 µM (top of the series) unless noted;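 further: ME-180 cervical cancer cells given 40 pM IL-6 alongside compound; SIE-controlled beta-lactamase reporter measured as 460/530 nm FRET emission ratio; on the % scale 0 is the no-effect control and ±100 the full control effect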
Summary of the method: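 Reporter line: ME-180 cervical carcinoma, SIE-beta-lactamase. Treatment: compound with 40 pM IL-6, 5 hrs, 37 C, in low-serum OPTI-MEM with 10 mM HEPES pH 7.3. Detection: 460/530 nm fluorescence.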

[5] = target: Glucocorticoid receptor (Homo sapiens) (UniProt P04150); assay: GR-EFC Redistribution (AID 451; calls by dose curve; further: potency means the concentration at half of the fitted maximal effect); conditions: CHO-K1 GR-EFC translocation, beta-gal luminescence, 2 h
Chain of Glucocorticoid receptor (Homo sapiens) (P04150 whole entry, looked up, the tested form may be a part): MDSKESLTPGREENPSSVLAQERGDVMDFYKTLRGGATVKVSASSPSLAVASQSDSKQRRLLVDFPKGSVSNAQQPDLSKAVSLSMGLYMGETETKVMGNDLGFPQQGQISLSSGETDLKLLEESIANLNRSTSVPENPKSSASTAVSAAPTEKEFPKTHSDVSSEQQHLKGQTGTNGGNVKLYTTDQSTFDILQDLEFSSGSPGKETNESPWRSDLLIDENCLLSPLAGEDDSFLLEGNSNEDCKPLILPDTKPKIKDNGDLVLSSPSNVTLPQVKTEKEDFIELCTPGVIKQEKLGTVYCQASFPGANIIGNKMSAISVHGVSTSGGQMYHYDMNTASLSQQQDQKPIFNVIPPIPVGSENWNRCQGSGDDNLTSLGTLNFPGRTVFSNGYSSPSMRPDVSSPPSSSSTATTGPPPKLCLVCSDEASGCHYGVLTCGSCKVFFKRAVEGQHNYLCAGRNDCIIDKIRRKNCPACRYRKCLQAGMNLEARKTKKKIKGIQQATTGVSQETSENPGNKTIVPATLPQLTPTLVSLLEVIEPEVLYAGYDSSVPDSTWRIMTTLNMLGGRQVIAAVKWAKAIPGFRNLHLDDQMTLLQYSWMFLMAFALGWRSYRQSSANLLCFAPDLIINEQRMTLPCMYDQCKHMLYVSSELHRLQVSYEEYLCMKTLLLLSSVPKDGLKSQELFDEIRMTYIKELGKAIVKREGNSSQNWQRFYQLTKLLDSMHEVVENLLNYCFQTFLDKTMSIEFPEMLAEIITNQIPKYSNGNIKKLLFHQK
Summary of the method: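 CHO-K1 cells expressing nuclear EA and GR-ED fragments of b-gal; compounds titrated up to 46 uM final, 2 h at 37 C. GR nuclear translocation read as complemented b-gal luminescence after 1 h RT detection.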

[6] = target: Mitogen-activated protein kinase 10 (Mus musculus) (UniProt Q61831); assay: JNK3 AlphaScreen Assay (AID 530); conditions: JNK3 lysate, c-Jun phosphorylation; series mostly up to 57.1 µM;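 further: kinase came from lysate of stimulated human HepG2 cells; signal reports phosphorylation of biotinylated GST-cJun 1-79 at Ser73 with 10 µM ATP; on the % scale 0 is the no-effect control and ±100 the full control effect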
Summary of the method: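 Pre-activated (IL-1β/TNFα) JNK3 in HepG2 lysates phosphorylates biotin-GST-cJun(1-79), 10 uM ATP; anti-phospho-cJun(Ser73) AlphaScreen read at room temperature, pH 7.6 Tris buffer. Compounds pre-incubated 15 min as titrations.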

[7] = target: 3',5'-cyclic-AMP phosphodiesterase 4B (Homo sapiens) (UniProt Q07343); assay: qHTS Assay for Inhibitors of PDE-IV (AID 607; active means well fitted activation curve with a large enough effect in the main read-out, with a control signal flat, not every such curve was filed as active; further: % of control where 0% means no effect); conditions: HEK293 ACTOne CNG channel cells, membrane potential fluorescence; series mostly up to 22.9 µM
Chain of 3',5'-cyclic-AMP phosphodiesterase 4B (Homo sapiens) (Q07343 whole entry, looked up): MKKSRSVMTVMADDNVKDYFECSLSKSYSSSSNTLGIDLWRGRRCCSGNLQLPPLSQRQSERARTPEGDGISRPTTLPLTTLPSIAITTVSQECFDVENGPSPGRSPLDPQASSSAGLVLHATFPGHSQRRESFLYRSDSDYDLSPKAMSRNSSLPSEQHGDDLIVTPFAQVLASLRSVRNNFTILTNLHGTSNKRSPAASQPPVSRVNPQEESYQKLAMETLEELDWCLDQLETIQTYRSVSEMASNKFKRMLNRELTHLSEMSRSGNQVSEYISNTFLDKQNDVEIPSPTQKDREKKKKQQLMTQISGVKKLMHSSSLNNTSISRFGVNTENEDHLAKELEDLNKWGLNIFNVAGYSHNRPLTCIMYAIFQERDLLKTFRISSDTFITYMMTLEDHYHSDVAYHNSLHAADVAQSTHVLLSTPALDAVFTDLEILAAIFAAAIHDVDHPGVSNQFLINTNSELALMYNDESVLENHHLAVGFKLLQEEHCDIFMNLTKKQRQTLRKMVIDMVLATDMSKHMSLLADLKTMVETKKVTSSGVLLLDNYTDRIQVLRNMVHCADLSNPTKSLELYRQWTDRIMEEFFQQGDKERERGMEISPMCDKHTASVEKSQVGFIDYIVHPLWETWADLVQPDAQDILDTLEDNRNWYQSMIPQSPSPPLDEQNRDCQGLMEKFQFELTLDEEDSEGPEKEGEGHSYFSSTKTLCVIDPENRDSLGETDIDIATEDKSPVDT
Summary of the method: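 Cell-based read-out of cAMP via a modified cyclic nucleotide-gated channel and membrane potential dye (535/590 nm) in HEK293 cells expressing PDE4 endogenously. Compounds tested up to 22.9 uM final; 100 uM RO 20-1724 reference.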

[8] = qHTS Assay for Lipid Storage Modulators (AID 1519; calls by dose curve); conditions: Drosophila S3 cells, BODIPY lipid droplet/cell ratio, laser cytometry, cells loaded with oleic acid; for activity change, negative = inhibition: at 57.5 µM (top of the series)
Summary of the method: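 Cells seeded at 5,000 per well were treated with compounds over a concentration series and loaded with oleic acid (400 uM, as added). Lipid droplet fluorescence (488 nm excitation, 500-530 nm channel) was read by laser-scanning cytometry and normalized to 20 uM Triacsin C.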

[9] = Primary qHTS for small molecule stabilizers of the endoplasmic reticulum resident proteome: Secreted ER Calcium Modulated Protein (SERCaMP) assay (AID 1508630; active means well fitted curve in the direction sought with a large enough effect; an effect the other way counts as inactive or inconclusive; further: on the % scale 0 is the no-effect control and ±100 the full control effect); conditions: SH-SY5Y GLuc-SERCaMP (Gaussia luciferase released on ER calcium loss) secretion, thapsigargin, luminescence; series mostly up to 38.4 µM
Summary of the method: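 GLuc-SERCaMP-expressing SH-SY5Y cells, pretreated 16 h with compound, are challenged with thapsigargin to empty ER calcium stores; after 4 h, coelenterazine is added directly to the medium and luminescence is imaged.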

[10] = target: Cytochrome P450 1A2 (Homo sapiens) (UniProt P05177); assay: p450-cyp1a2 (AID 410; calls by dose curve; further: potency means the concentration at half of the fitted maximal effect;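 on activity change, negative = inhibition: -100% = full effect of reference inhibitor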); conditions: recombinant CYP1A2, luciferin-ME demethylation, luminescence; series mostly up to 57 µM
Chain of Cytochrome P450 1A2 (Homo sapiens) (P05177 whole entry, looked up): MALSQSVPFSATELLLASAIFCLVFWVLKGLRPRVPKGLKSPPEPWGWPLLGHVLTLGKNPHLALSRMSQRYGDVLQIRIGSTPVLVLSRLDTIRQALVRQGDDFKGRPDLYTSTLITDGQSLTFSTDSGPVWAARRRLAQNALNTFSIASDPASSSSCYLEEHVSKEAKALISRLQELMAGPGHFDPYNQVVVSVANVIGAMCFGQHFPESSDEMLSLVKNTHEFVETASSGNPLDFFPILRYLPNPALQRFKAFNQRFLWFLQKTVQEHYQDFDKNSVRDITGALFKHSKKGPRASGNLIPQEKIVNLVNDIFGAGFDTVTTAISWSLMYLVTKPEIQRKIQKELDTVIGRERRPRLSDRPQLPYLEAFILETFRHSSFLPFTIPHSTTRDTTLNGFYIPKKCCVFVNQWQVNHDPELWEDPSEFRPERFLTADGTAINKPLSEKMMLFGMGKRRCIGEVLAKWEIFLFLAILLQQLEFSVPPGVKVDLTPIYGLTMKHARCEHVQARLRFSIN
Summary of the method: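 Luminescent readout of luciferin formed from Luciferin-ME by human CYP1A2; data normalized against complete inhibition by 57 uM furafylline. Enzyme 20nM, substrate 100uM at Km, 100mM KPO4 buffer, 60 min reaction at room temperature.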

[11] = target: Glucocorticoid receptor (Homo sapiens) (UniProt P04150); assay: GR-GFP Redistribution (AID 450;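 active means compounds whose dose series gives a full or clear partial fitted curve of increased nuclear translocation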; further: potency means the concentration at half of the fitted maximal effect); conditions: U2OS GR-GFP nuclear translocation, laser cytometry, 2 h
[12] = target: Cytochrome P450 2C9 (Homo sapiens) (UniProt P11712); assay: qHTS Assay for Inhibitors and Substrates of Cytochrome P450 2C9 (AID 883; active means well fitted curve in the direction sought with a large enough effect; an effect the other way counts as inactive or inconclusive; further: potency means the concentration at half of the fitted maximal effect; nearly all actives have a fitted effect of over 60% in size); conditions: recombinant CYP2C9, luciferin-H luminescence, 60 min; series mostly up to 57.1 µM
Summary of the method: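 Human CYP2C9 (10nM) with Luciferin-H at 100uM (its KM) in 25mM KPO4; compound preincubated 10 min at 37C, then NADPH regeneration for 60 min at 37C. Luciferin read by luminescence after detection reagent; normalized to 57uM sulphaphenazole as full inhibition.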

[13] = target: Cytochrome P450 3A4 (Homo sapiens) (UniProt P08684); assay: qHTS Assay for Activators of Cytochrome P450 3A4 (AID 885; active means well fitted curve in the direction sought with a large enough effect; an effect the other way counts as inactive or inconclusive; further: nearly all actives have a fitted effect of over 65% in size); conditions: recombinant CYP3A4, Luciferin-PPXE luminescence, 60 min; series mostly up to 57.1 µM
Chain of Cytochrome P450 3A4 (Homo sapiens) (P08684 whole entry, looked up): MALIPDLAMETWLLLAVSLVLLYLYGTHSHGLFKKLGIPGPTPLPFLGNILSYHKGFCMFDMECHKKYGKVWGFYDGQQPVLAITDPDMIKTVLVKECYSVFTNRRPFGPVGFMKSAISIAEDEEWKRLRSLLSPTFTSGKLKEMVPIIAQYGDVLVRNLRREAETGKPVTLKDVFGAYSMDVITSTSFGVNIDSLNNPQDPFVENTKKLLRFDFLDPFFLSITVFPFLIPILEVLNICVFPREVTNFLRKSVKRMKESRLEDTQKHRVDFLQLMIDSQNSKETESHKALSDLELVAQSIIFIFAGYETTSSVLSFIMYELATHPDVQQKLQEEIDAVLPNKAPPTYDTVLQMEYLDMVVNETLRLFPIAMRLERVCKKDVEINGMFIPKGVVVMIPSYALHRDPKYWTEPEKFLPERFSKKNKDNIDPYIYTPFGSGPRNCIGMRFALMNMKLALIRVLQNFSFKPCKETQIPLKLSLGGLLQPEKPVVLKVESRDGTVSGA
Summary of the method: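 Signal was normalized against complete inhibition by 57 uM ketoconazole. The reaction used 20nM CYP3A4 with 25uM Luciferin-PPXE, 10-min compound preincubation and a 60-min NADPH-supported step at RT.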

[14] = qHTS Assay for Identification of Small Molecule Agonists for Hypoxia Response Element Signaling Pathway (AID 914; active means well fitted activation curve with a large enough effect in the signal ratio, with a control signal flat, not every such curve was filed as active; the % refers to the signal ratio; further: potency means the concentration at half of the fitted maximal effect; on activation: % of control where 0% means no effect); conditions: ME-180 (cervical carcinoma) HRE-bla reporter, beta-lactamase ratio, CoCl2, 17 h; activation: stronger effect = higher value
Summary of the method: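 AC50 values come from titration-series %Activity, taken as the 460/530nm ratio of CCF4 fluorescence (excitation 405nm). CellSensor HRE-bla ME-180 cells were treated 17 hours at 37 C with compound plus an EC50 level of CoCl2.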

[15] = target: Ubiquitin carboxyl-terminal hydrolase 1 (Homo sapiens) (UniProt O94782); assay: Inhibitors of USP1/UAF1: Pilot qHTS (AID 504865; active means well fitted curve in the direction sought with a large enough effect; an effect the other way counts as inactive or inconclusive;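 further: rhodamine fluorescence freed from ubiquitin-rhodamine substrate followed over time; top concentration of the series differs between compounds; on the % scale 0 is the no-effect control and ±100 the full control effect; nearly all actives have a fitted effect of over 35% in size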); conditions: purified USP1/UAF1, Ub-rhodamine cleavage fluorescence; series mostly up to 54.9 µM
Chain of Ubiquitin carboxyl-terminal hydrolase 1 (Homo sapiens) (O94782 whole entry, looked up): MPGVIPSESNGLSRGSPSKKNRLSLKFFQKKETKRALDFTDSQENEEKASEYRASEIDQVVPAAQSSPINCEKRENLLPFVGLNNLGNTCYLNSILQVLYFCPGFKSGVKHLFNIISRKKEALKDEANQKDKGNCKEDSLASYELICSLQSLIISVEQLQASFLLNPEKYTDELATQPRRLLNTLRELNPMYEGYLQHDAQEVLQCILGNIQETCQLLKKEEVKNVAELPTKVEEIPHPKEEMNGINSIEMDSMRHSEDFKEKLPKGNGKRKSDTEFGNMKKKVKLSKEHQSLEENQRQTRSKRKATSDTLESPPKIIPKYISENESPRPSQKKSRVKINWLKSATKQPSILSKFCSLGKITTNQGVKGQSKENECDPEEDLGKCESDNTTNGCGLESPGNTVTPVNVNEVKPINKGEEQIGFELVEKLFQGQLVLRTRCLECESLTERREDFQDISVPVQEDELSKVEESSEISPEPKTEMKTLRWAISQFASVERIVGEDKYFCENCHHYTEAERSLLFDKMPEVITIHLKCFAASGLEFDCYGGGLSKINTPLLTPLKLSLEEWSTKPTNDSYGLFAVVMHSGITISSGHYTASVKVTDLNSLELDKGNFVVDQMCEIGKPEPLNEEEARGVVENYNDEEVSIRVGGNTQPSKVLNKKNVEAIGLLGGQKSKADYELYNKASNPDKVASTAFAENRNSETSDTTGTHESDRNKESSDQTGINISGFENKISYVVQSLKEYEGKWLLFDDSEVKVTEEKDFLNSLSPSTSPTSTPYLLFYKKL
Summary of the method: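 In 50mM HEPES pH 7.8 containing 0.5mM EDTA, 1mM TCEP, 0.1 mg/ml BSA and 0.01% Tween-20, 1nM USP1/UAF1 is exposed to compound for 15 min, then Ub-Rho (150nM final) is added and fluorescence is read over time.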

[16] = target: Cytochrome P450 3A4 (Homo sapiens) (UniProt P08684); assay: qHTS Assay for Inhibitors and Substrates of Cytochrome P450 3A4 (AID 884; active means well fitted curve in the direction sought with a large enough effect; an effect the other way counts as inactive or inconclusive; further: nearly all actives have a fitted effect of over 50% in size; further: potency means the concentration at half of the fitted maximal effect); conditions: recombinant CYP3A4, Luciferin-PPXE luminescence; series mostly up to 57.1 µM
Summary of the method: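 20 nM human CYP3A4 with 25 uM Luciferin-PPXE (at KM) in 200 mM KPO4, preincubated 10 min with compound; NADPH regeneration started a 60 min RT reaction. Luciferin detected by luminescence, normalized to 57 uM ketoconazole as full inhibition.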

[17] = target: Cytochrome P450 2D6 (Homo sapiens) (UniProt P10635); assay: qHTS Assay for Inhibitors and Substrates of Cytochrome P450 2D6 (AID 891; active means well fitted curve in the direction sought with a large enough effect; an effect the other way counts as inactive or inconclusive; further: potency means the concentration at half of the fitted maximal effect; nearly all actives have a fitted effect of over 60% in size); conditions: recombinant CYP2D6, luciferin-ME EGE luminescence; series mostly up to 57.1 µM
Chain of Cytochrome P450 2D6 (Homo sapiens) (P10635 whole entry, looked up): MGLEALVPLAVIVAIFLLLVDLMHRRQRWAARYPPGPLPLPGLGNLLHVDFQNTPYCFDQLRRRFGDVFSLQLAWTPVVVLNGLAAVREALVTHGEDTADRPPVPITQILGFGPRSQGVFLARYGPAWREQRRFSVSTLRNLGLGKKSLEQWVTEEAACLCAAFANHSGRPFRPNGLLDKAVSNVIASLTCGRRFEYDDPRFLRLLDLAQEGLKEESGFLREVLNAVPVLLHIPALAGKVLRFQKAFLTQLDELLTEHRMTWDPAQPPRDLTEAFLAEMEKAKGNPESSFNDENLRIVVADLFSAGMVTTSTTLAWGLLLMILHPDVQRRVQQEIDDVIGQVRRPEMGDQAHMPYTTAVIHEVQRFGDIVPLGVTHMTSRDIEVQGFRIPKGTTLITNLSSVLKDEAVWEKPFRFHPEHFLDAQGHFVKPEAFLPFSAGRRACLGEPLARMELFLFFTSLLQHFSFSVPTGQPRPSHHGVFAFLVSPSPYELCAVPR
Summary of the method: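 Human CYP2D6 (5 nM) with 30 uM Luciferin-ME EGE (at Km) in 100 mM KPO4, compound preincubated 10 min, then NADPH regeneration system for 60 min at room temperature. Luciferin read by luminescence; normalized to 1.43 uM quinidine.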

[18] = target: Dual specificity protein kinase CLK4 (Homo sapiens) (UniProt Q9HAZ1); assay: qHTS Assay for Inhibitors of CDC-like Kinase 4 (Kinase-Glo Assay) (AID 1770; active means well fitted curve in the direction sought with a large enough effect; an effect the other way counts as inactive or inconclusive; further: on the % scale 0 is the no-effect control and ±100 the full control effect; nearly all actives have a fitted effect of over 65% in size); conditions: recombinant Clk4, Kinase-Glo ATP depletion luminescence; series mostly up to 66.7 µM
Chain of Dual specificity protein kinase CLK4 (Homo sapiens) (Q9HAZ1 whole entry, looked up): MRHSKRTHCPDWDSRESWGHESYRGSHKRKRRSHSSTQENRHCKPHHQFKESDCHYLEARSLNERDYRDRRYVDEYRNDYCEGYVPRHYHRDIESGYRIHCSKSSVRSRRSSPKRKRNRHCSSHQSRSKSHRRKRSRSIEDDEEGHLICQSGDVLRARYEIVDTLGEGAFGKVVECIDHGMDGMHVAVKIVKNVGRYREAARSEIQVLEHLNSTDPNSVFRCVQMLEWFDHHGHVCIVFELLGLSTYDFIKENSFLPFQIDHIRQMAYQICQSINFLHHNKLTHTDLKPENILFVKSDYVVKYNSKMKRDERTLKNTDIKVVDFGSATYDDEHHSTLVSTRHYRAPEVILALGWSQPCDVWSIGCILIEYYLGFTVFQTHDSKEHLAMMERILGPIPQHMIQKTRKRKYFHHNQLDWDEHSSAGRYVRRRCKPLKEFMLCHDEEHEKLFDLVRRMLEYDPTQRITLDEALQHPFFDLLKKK
Summary of the method: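 Substrate mix (RS peptide 100 uM, ATP 1 uM) dispensed, compound pinned in, then Clk4 added to 25 nM final. Incubated 4.5 h at RT; Kinase-Glo reagent added, luminescence read after 5 min.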

[19] = target: Dual specificity protein kinase CLK4 (Homo sapiens) (UniProt Q9HAZ1); assay: qHTS Assay for Inhibitors of CDC-like Kinase 4 (ADP-Glo Assay) (AID 1771; active means well fitted curve in the direction sought with a large enough effect; an effect the other way counts as inactive or inconclusive; further: on the % scale 0 is the no-effect control and ±100 the full control effect; nearly all actives have a fitted effect of over 70% in size); conditions: recombinant CLK4, ADP-Glo luminescence; series mostly up to 80 µM
Summary of the method: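 Luminescence from ADP-Glo reports ADP produced by 25 nM Clk4 acting on 100 uM RS repeat peptide with 1 uM ATP over 1 hr at room temperature; residual ATP is depleted before ADP is converted to ATP for detection.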

[20] = measured here: cell count channel max response
[21] = measured here: lipid channel max response

COc1ccccc1CN1CC[C@@]2(CCCN(C(=O)c3cccc(F)c3)C2)C1
Potency [1]: > 11.4 µM (inactive) | activity change, negative = inhibition [2]: -14.6% (inactive) | activity change, negative = inhibition [3]: -10.9% (inactive) | activity, negative = inhibition [4]: 10.2% (inactive) | Potency [5]: > 46 µM (inactive) | outcome [6]: inactive | Potency [7]: inactive | activity change, negative = inhibition [8]: 5.1% (inactive) | max response [8, 20]: 15.7% | max response [8, 21]: 25% | Potency [9]: inactive

O=c1c(-c2cc(F)cc(F)c2)nc2cnc(N3CCNCC3)nc2n1C1CC1
Potency [1]: > 11.4 µM (inactive) | Potency [10]: 3.16 µM (active) | Potency [11]: > 9.22 µM (inactive) | Potency [5]: > 46 µM (inactive) | outcome [6]: inactive | Potency [7]: inactive | Potency [12]: 0.158 µM (active) | Potency [13]: inactive | Potency [14]: 2.51 µM (active) | activity change, negative = inhibition [8]: 2.24% (inactive) | max response [8, 20]: 4.49% | max response [8, 21]: 4.55% | Potency [15]: inactive | Potency [9]: inactive

O=C(c1csnn1)N1CCC[C@@]2(CCN(c3ccccn3)C2)C1
Potency [1]: > 11.4 µM (inactive) | activity change, negative = inhibition [2]: -10.6% (inactive) | Potency [10]: inactive | activity, negative = inhibition [4]: 8.47% (inactive) | Potency [5]: > 46 µM (inactive) | outcome [6]: inactive | Potency [7]: inactive | Potency [13]: inactive | activity change, negative = inhibition [8]: 3.43% (inactive) | max response [8, 20]: 4.63% | max response [8, 21]: 10.9% | Potency [9]: inactive

COCC(=O)N1CCC2(CC1)CN(C(c1ccccc1)c1ccccc1)C2
Potency [1]: > 11.4 µM (inactive) | activity change, negative = inhibition [2]: 3.82% (inactive) | Potency [10]: inactive | activity, negative = inhibition [4]: -8.6% (inactive) | Potency [5]: > 46 µM (inactive) | outcome [6]: inactive | Potency [7]: inactive | Potency [16]: inactive | Potency [17]: 2.51 µM (active) | activity change, negative = inhibition [8]: 2.84% (inactive) | max response [8, 20]: -11.5% | max response [8, 21]: -6.58% | Potency [9]: inactive

O=C(c1ccncc1)N1CCC2(CC1)CCN(c1cccc(-c3ccccc3)c1)CC2
Potency [1]: > 11.4 µM (inactive) | activity change, negative = inhibition [2]: -1.52% (inactive) | Potency [10]: 20 µM (active) | activity, negative = inhibition [4]: -12.5% (inactive) | Potency [5]: > 46 µM (inactive) | Potency [7]: inactive | Potency [17]: 7.94 µM (active) | activity change, negative = inhibition [8]: 1.19% (inactive) | max response [8, 20]: 19.1% | max response [8, 21]: 21.6% | Potency [9]: inactive

Cc1noc(C)c1C(=O)N1CCC[C@@]2(CCN(C(=O)Nc3cccc(F)c3)C2)C1
Potency [1]: > 11.4 µM (inactive) | activity change, negative = inhibition [2]: -2.75% (inactive) | Potency [10]: inactive | activity change, negative = inhibition [3]: 9.58% (inactive) | activity, negative = inhibition [4]: 8.15% (inactive) | Potency [5]: > 46 µM (inactive) | outcome [6]: inactive | Potency [7]: inactive | Potency [16]: 5.01 µM (active) | Potency [13]: inactive | Potency [9]: inactive

CN(C)c1ncc2nc(-c3cccs3)c(=O)n(C[C@H]3CCCO3)c2n1
Potency [1]: > 11.4 µM (inactive) | activity change, negative = inhibition [2]: -15.4% (inactive) | Potency [10]: 1.58 µM (active) | activity change, negative = inhibition [3]: 12.3% (inactive) | activity, negative = inhibition [4]: 1.25% (inactive) | Potency [11]: > 9.22 µM (inactive) | Potency [5]: > 46 µM (inactive) | outcome [6]: inactive | Potency [13]: inactive | activation [14]: -3.72% (inactive) | activity change, negative = inhibition [8]: 4.26% (inactive) | max response [8, 20]: 14.9% | max response [8, 21]: 17.7% | Potency [18]: inactive | Potency [19]: inactive | Potency [15]: inactive

COCC(=O)N1CCC2(CC1)CN(Cc1ccc(C#N)cc1)C2
Potency [1]: > 11.4 µM (inactive) | activity change, negative = inhibition [2]: 3.59% (inactive) | Potency [10]: inactive | Potency [5]: > 46 µM (inactive) | outcome [6]: inactive | Potency [7]: inactive | activity change, negative = inhibition [8]: -4.37% (inactive) | max response [8, 20]: 8.42% | max response [8, 21]: 5.18% | Potency [9]: inactive
